Compound activity from PubChem.
ALOX12 inh: Primary qHTS assay for inhibitors of human arachidonate 12S-lipoxygenase (ALOX12): Round 2. purified 12hLO, xylenol orange hydroperoxide absorbance. Potency, µM (top dose mostly 108 µM), for inactives: at the top dose activity change, negative = inhibition, usual class: inhibitors. 580,000 compounds, 1.1% hits. AID 1671190, 2021; note: potency is the fitted concentration of half-maximal effect
Target sequence (P18054 whole entry, looked up): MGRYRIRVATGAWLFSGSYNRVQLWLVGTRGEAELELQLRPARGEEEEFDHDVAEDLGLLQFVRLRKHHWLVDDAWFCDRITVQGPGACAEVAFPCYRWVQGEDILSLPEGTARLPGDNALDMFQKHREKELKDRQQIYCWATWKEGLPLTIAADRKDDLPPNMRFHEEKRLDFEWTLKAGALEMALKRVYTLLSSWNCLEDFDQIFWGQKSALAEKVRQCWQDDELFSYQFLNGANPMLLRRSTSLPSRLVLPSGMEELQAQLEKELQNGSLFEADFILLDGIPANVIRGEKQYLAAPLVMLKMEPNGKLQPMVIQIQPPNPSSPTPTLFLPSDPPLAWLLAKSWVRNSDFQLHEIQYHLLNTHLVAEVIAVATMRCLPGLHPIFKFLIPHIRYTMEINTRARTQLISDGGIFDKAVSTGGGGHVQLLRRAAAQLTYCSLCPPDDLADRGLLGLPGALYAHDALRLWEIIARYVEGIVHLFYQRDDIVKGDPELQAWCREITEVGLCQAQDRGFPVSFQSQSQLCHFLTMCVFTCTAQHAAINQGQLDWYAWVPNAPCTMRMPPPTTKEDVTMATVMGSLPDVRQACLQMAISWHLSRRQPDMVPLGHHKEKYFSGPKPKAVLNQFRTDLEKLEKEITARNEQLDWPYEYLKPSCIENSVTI
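Hydroperoxide product was detected by ferrous iron/xylenol orange as the 573 to 405 nm absorbance ratio. Arachidonic acid at 40 uM (final) was turned over for 30 min at room temperature by 150 nM human 12hLO, pH 7.0 Hepes buffer, after 15 min compound preincubation.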
TDP1 cell noCPT: qHTS for Inhibitors of human tyrosyl-DNA phosphodiesterase 1 (TDP1): qHTS in cells in absence of CPT | DT40 Tdp1-/- hTDP1 cells, no CPT, ATP luminescence, 48 h | Potency, µM (titrated, usually from 46.2 µM), for the others: at the highest dose activity change, negative = growth inhibition, usual class: inhibitors | 420,000 compounds, 15% hits | AID 686978, 2013; note: potency is the fitted concentration of half-maximal effect; nearly all actives have a fitted effect of over 55% in size
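Seeded 400 DT40-hTDP1 cells/well (vehicle DMSO, no 20 nM CPT); pinned compounds; ≥48 hr at 37 °C; CellTiter-Glo luminescence as viability measure.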
IL-1B inflam inh: qHTS for Inhibitors of Inflammasome Signaling: IL-1-beta AlphaLISA Primary Screen. 360,000 compounds, 4.7% hits. AID 743279, 2014. THP-1 LPS/ATP IL-1B secretion, AlphaLISA, 16 h; hits give low values. activity change, % at 57.5 µM; in the data active = activity change below about -50%; inconclusive = mostly about -30% to -49%
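THP-1 cells pretreated 1 hr with compounds (up to 57.5 uM final), then stimulated with LPS (250 ng/mL final) plus ATP (1.25 mM final); secreted IL-1B measured by AlphaLISA after 16 hr, decreased signal indicating inhibition.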
HT1080-NT tox: qHTS for induction of synthetic lethality in tumor cells producing 2HG: qHTS for the HT-1080-NT fibrosarcoma cell line. HT-1080-NT fibrosarcoma viability, CellTiter-Glo ATP luminescence, 48 h. Potency, µM (highest dose often 46.1 µM), without a hit: top-dose activity, negative = less viability, usual class: cytotoxic. 360,000 compounds, 1.6% hits;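 note: NT is the 2HG producing partner of a matched IDH1 knockdown line; potency is the fitted concentration of half-maximal effect; 0% = DMSO-treated cells and -100% = media-only wells without cells; nearly all actives have a fitted effect of over 55% in size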
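A 48-hour cytotoxicity screen used HT-1080-NT cells plated 2 hours before compound delivery. ATP-based CellTiter-Glo luminescence measured viability, normalized to DMSO and no-cell controls.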
HT1080 IDH1KD tx: qHTS for induction of synthetic lethality in tumor cells producing 2HG: qHTS for the HT-1080-IDH1KD cell line. HT-1080 IDH1 knockdown viability, ATP luminescence, 48 h. 360,000 compounds, 2% hits. AID 686971, 2013. Potency, µM (top dose mostly 46.1 µM), for the others: at the highest dose activity, negative = toxicity, usual class: cytotoxic;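 note: potency is the fitted concentration of half-maximal effect; 0% = DMSO wells and -100% = cell-free medium wells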
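In this qHTS, HT-1080 cells depleted of IDH1 are exposed for 48 h at 37 °C to compound titrations. Toxicity is scored from CellTiter-Glo luminescence, with DMSO as full viability and medium alone as none.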
DT40 TDP1 CPT: qHTS for Inhibitors of human tyrosyl-DNA phosphodiesterase 1 (TDP1): qHTS in cells in presence of CPT. 420,000 compounds, 12% hits. Potency, µM (doses to about 46.2 µM), without a hit: at the highest dose activity change, negative = growth inhibition, hits mostly inhibitors. AID 686979, 2013. chicken DT40 Tdp1-/-;hTDP1 cells + 20 nM CPT, ATP luminescence, 48 h; note: potency is the fitted concentration of half-maximal effect; nearly all actives have a fitted effect of over 55% in size
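Cell growth measured by CellTiter-Glo luminescence after a minimum 48 h, 37 C compound exposure with 20 nM CPT in Tdp1-knockout DT40 cells stably expressing hTDP1, seeded 400/well; qHTS titration format.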
The depositor's hits bear a star; ? = inconclusive; · = not tested or not shown. This is one part of a sample in which hits are shown more often than they occur. Unless noted, calls come from the whole dose curve; as a rule, active = well fitted curve in the direction sought with a large enough effect; inconclusive = small, poorly fitted or top-dose-only effect, or another doubt; inactive = no such curve, though single readings can be large; an effect the other way counts as inactive or inconclusive. Unless noted, % is set by controls: 0 for no effect and ±100 for the full control effect.

SMILES | ALOX12 inh | TDP1 cell noCPT | IL-1B inflam inh | HT1080-NT tox | HT1080 IDH1KD tx | DT40 TDP1 CPT
CCC(C)NC(=O)C1(NC(=O)Nc2ccccc2)CCCCC1 (stereo not drawn) | 309% | 18µM* | -1 | 1% | 0% | 16µM*
CCC/C(C#CCCN1C(=O)c2ccccc2C1=O)=C1/c2ccccc2C(=O)N1c1ccccc1 | ? | ? | -23 | -3% | -1% | 18µM*
COc1ccc(N2C(=O)CN(Cc3cc(OC)c(OC)c(OC)c3)C2=S)cc1 | -8% | 23µM* | 8 | -2% | -23% | 16µM*
Cc1cc(C(=O)CCl)c(C)n1Cc1ccco1 | -7% | 2.6µM* | -97* | ? | ? | 2.6µM*
Cc1nc(SCC(=O)N2CCNC2=O)c2ccccc2n1 | -4% | ? | -96* | ? | ? | ?
Cn1nc2n(c1=O)CCNCC2 | 23% | · | · | · | · | ·
O=c1[nH]c2sc3c(c2c2nc(-c4ccc(O)cc4)nn12)CCC3 | -18% | · | · | · | · | ·
Cc1c(Cl)cccc1NC(=S)NCCc1ccc(F)cc1 | ? | -19% | -82* | -14% | -6% | -27%
CCCn1c(-n2nc(C)cc2C)nc2c1c(=O)n(Cc1cccc3ccccc13)c(=O)n2C | 7% | · | · | · | · | ·
CCOc1ccc(C(=O)NC2CCN(c3cnn(CC)c(=O)c3)CC2)cc1 | 66% | · | · | · | · | ·
Oc1ccc(-c2cn3ccccc3n2)cc1 | -1% | ? | -14 | -5% | -8% | -16%
Cc1sc2ncnc(N3CCC(C(=O)Nc4cc(Cl)ccc4Cl)CC3)c2c1C | 0% | ? | -1 | -15% | -22% | ?
COc1cc(OC)c2c(-c3cccc(-c4ccc(NC(C)=O)cc4)c3)cc(=O)oc2c1 | -4% | 5.8µM* | 84 | 0.52µM* | 0.92µM* | 4.1µM*
CCOC(=O)N1CCN(C(=O)c2ccc(N3CCCCS3(=O)=O)cc2Cl)CC1 | 12% | · | · | · | · | ·
O=C1Nc2ccccc2/C1=N\N=C\C1=C(N2CCOCC2)C(=C\c2ccccc2)/CC1 | -9% | · | · | · | · | ·
Cc1nn(C)c(C)c1CC(=O)Nc1nc(C(C)C)cs1 | 43% | · | · | · | · | ·
COc1cc(Cn2c3ccc(NC(=O)CCc4cccnc4)cc3c(=O)n2C)ccc1F | 6% | ? | 0 | 0% | -9% | 9.2µM*
O=C(NCc1ccco1)C1CCCN(c2nnc(-n3cccc3)s2)C1 (stereo not drawn) | 11% | 3% | -11 | 2.6µM* | ? | -5%
COc1cc(OC)c(/C=C/c2cc(/C=C/c3c(OC)cc(OC)cc3OC)[n+](C)c3ccccc23)c(OC)c1 | · | 1.1µM* | · | · | · | 1.6µM*
CCC1(C)C(C#N)C(=O)NC(=O)C1C#N (stereo not drawn) | 4% | · | · | · | · | ·
O=C(Nc1ccc2snnc2c1)Nc1cccc2ccccc12 | -20% | ? | -26 | ? | ? | 23µM*
